From PubChem BioAssay (NCI)
About 83,000 compounds went through this panel and 20% of them were active in at least one assay; those are over-represented in the sample as a whole.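 Cells were grown in 96-well plates and exposed to the test compound at a single concentration for 48 hours; results are reported as percent growth, with values below 10 considered active.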 Values without a mark were called inactive. Activity calls are given as the source filed them.

How the values were obtained:
Experiment in all cases: NCI-60 one-dose screen, 48 h (100 = growth as untreated, 0 = no growth, -100 = all killed)
Details in all cases: 10 µM unless noted
SK-MEL-2 melanoma = test system: SK-MEL-2 melanoma
EKVX NSCLC = test system: EKVX NSCLC
SN12C renal = test system: SN12C renal
UO-31 renal = test system: UO-31 renal
TK-10 renal = test system: TK-10 renal
ACHN renal = test system: ACHN renal
CAKI-1 renal = test system: CAKI-1 renal
CCRF-CEM leukemia = test system: CCRF-CEM leukemia
MOLT-4 leukemia = test system: MOLT-4 leukemia
RPMI-8226 leukemia = test system: RPMI-8226 leukemia
OVCAR-8 ovarian = test system: OVCAR-8 ovarian
OVCAR-5 ovarian = test system: OVCAR-5 ovarian
OVCAR-4 ovarian = test system: OVCAR-4 ovarian
SK-OV-3 ovarian = test system: SK-OV-3 ovarian
IGROV1 ovarian = test system: IGROV1 ovarian
OVCAR-3 ovarian = test system: OVCAR-3 ovarian
HS 578T breast = test system: HS 578T breast
NCI/ADR-RES ovarian = test system: NCI/ADR-RES ovarian
A498 renal = test system: A498 renal
SR leukemia = test system: SR leukemia

Row | SMILES | growth (SK-MEL-2 melanoma) | growth (EKVX NSCLC) | growth (SN12C renal) | growth (UO-31 renal) [%] | growth (TK-10 renal) [%] | growth (ACHN renal) [%] | growth (CAKI-1 renal) [%] | growth (CCRF-CEM leukemia) | growth (MOLT-4 leukemia) [%] | growth (RPMI-8226 leukemia) | growth (OVCAR-8 ovarian) | growth (OVCAR-5 ovarian) [%] | growth (OVCAR-4 ovarian) [%] | growth (SK-OV-3 ovarian) | growth (IGROV1 ovarian) [%] | growth (OVCAR-3 ovarian) | growth (HS 578T breast) [%] | growth (NCI/ADR-RES ovarian) [%] | growth (A498 renal) | growth (SR leukemia)
1 | CCCNS(=O)(=O)c1ccc(Cl)cc1 | 106% | 91.6% | 103% | 89.9 | 106 | 102 | 93.8 | 100% | 113 | 99.7% | 104% | 110 | 102 | 99.6% | 105 | 109% | 88.1 | 101 |  | 
2 | Cc1ccc(S(N)(=O)=O)cc1Cl | 103% | 125% | 106% | 94.5 | 107 | 107 | 101 | 102% | 96.6 | 103% | 105% | 103 | 115 | 110% | 109 | 115% | 117 | 117 |  | 
3 | CCCCCC#CC(=O)O | 107% | 99.8% | 105% | 81.5 | 104 | 97.1 |  | 102% | 101 | 99.7% | 98.3% | 105 | 103 | 102% | 100 | 123% |  | 119 | 105% | 97.7%
4 | CC1CCC(C)(C)c2ccccc21 (configuration not stated) | 106% | 96.3% | 99.5% | 91.5 | 104 | 98.4 | 96.5 |  | 116 | 117% | 105% | 92.4 | 98.2 | 101% | 98.4 | 114% | 105 | 101 |  | 
5 | CN(C)c1ncnc2c1cnn2C | 110% | 102% | 97.2% | 90.6 | 108 | 110 | 100 | 87.4% |  | 89% | 94.7% | 97.5 | 102 |  |  | 104% | 99.1 | 99.9 |  | 109%
6 | C=COC(=O)C(C)(C)C | 94.7% |  | 93.6% | 84.5 | 98.6 | 108 | 92.2 | 91.9% | 92.5 | 99.2% | 107% | 106 | 108 | 107% | 96.7 | 107% | 101 | 101 | 95.1% | 91.2%
7 | CCCCNc1ccc(-c2ccc(NCCCC)cc2)cc1 | 101% |  | 81.4% | 58.8 | 92 | 71.1 | 64.8 | 51.9% | 68.8 | 61.8% | 82.1% | 90.3 | 63.5 | 94.5% | 78 | 67.8% | 84.2 | 79.3 | 59.7% | 44.1%
8 | CCC(=O)C1C(=O)c2ccccc2C1=O | 102% | 82.6% | 109% | 68.8 | 114 | 115 |  | 107% | 136 | 115% | 99.8% | 103 | 102 | 116% |  | 104% | 135 | 106 | 114% | 
9 | OCC1OC(n2ccc3c2ncn2ncnc32)C(O)C1O (configuration not stated) | 67.7% |  | 27.5% | 27.6 | 22.2 | 29 | 43.5 | 14.1% | 16.1 | 60.7% | 6.1% (active) | 30.2 | 53.3 | 58% | 53.4 | 28.9% | 65.2 | 23.1 | -5.58% (active) | 20.6%
10 | CC(=O)c1cccc(O)c1 | 103% |  | 107% | 90.5 | 90 | 103 | 97.9 | 106% | 95.9 | 105% | 103% | 96.4 | 93.6 | 104% | 106 | 115% | 96.5 | 100 | 38.3% | 90.6%
11 | Clc1ccc(/C=C/c2ccccn2)cc1 | 103% | 76.3% | 108% | 78.1 | 99.3 | 103 |  | -56% (active) | 86.9 | 45.5% | 105% | 112 | 62.3 | 104% | 87.2 | 98.4% |  | 98.8 | 77.3% | 
12 | CC(=O)c1cccs1 | 112% |  | 96.8% | 106 | 103 | 102 | 102 | 113% | 95.4 | 110% | 102% | 103 | 106 | 99% | 110 | 103% | 99.2 | 95.6 | 76.6% | 92.9%
13 | CC(=O)OCC1CCC(COC(C)=O)CC1 (configuration not stated) | 89.8% | 94.3% | 110% | 91.9 | 89.1 |  |  | 115% | 93.1 | 103% | 106% | 106 | 111 | 87.9% | 105 | 102% | 106 | 99.2 | 109% | 95.7%
14 | COc1ccc2c(c1)Nc1ccccc1S2 | 112% | 105% | 107% | 93 | 107 | 114 |  | 104% | 106 | 95.4% | 102% | 106 | 91.4 | 111% | 103 | 113% |  | 111 |  | 118%
15 | C1=NCCc2ccccc21 | 99.7% |  | 102% | 84.3 | 119 | 101 | 99.7 | 96.8% | 101 | 99% | 99.1% | 105 | 98.7 | 93% | 105 | 100% | 83.8 | 106 | 59.9% | 97%
16 | C[n+]1c(/C=C\C=C\N2CCCCC2)sc2ccccc21 | -51.1% (active) | 5.77% (active) | 7.71% (active) | 52.1 | 22 | 66.2 |  | 8.73% (active) |  | -30.4% (active) | -17.7% (active) | 18.2 | 16.4 | -3.97% (active) |  | -24.8% (active) | 34.5 | 62.5 |  | 
17 | Cc1cc(C(=O)c2ccccc2)cc(C)c1O | 118% | 112% | 106% | 84 | 123 | 99.8 |  | -22.1% (active) |  | 81.2% | 101% | 99.5 | 86.8 | 101% | 103 | 109% |  | 104 | 98% | 55.6%
18 | CCCCCCCCCCCCCCCCCC(=O)NCCNC(=O)CCCCCCCCCCCCCCCCC | 90.2% |  | 97.2% | 49 | 106 | 86.2 | 83.3 | 61.9% | 67.2 | 86.4% | 98.2% | 94.8 | 95 | 84.5% | 66.3 | 96.9% | 107 | 93.9 | 101% | 0.967% (active)
19 | Cc1cc(C)cc(OCC(=O)O)c1 | 91.4% | 101% | 99.1% | 86.9 | 97.8 | 98.6 |  | 132% |  | 108% | 100% | 94.6 | 113 | 101% |  | 124% | 105 | 105 | 105% | 
